# Results taken from the supplement of paper PMC8728848.
# The entries come from a sample that favours the strongest signals as a whole.
# B1: Dectin2 (Homo sapiens), Q6EIG7 (protein)
# chain: MMQEQQPQSTEKRGWLSLRLWSVAGISIALLSACFIVSCVVTYHFTYGETGKRLSELHSYHSSLTCFSEGTKVPAWGCCPASWKSFGSSCYFISSEEKVWSKSEQNCVEMGAHLVVFNTEAEQNFIVQQLNESFSYFLGLSDPQGNNNWQWIDKTPYEKNVRFWHLGEPNHSAEQCASIVFWKPTGWGWNDVICETRRNSICEMNKIYL
# Legend:
# Test in all cases: glycan array binding signal (z-score within array); higher = stronger binding
# Details in all cases: glycan notation: IUPAC condensed, linker removed
# [1] = biological target: Fuc(a1-2)Gal(b1-3)GlcNAc(b1-3)[Gal(b1-4)GlcNAc(b1-6)]Gal(b1-4)Glc
# Method in brief: (§1)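 Glycan array binding is given as a within-array Z-score, which can be read as non-binding when negative. The arrays, 3228 of them, came from the Consortium for Functional Glycomics database and were retained only where the protein sequence was available. Z-scores were averaged across arrays of the same protein sequence at different concentrations or buffers and across linkers.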
# [2] = biological target: Fuc(a1-2)Gal(b1-3)GlcNAc(b1-3)[Neu5Ac(a2-6)Gal(b1-4)GlcNAc(b1-6)]Gal(b1-4)Glc
# Method in brief: as §1
# Fuc(a1-2)Gal(b1-4)Glc = biological target: Fuc(a1-2)Gal(b1-4)Glc
# Method in brief: as §1
# [3] = biological target: Fuc(a1-2)Gal(b1-4)GlcNAc6S
# Method in brief: as §1
# [4] = biological target: Fuc(a1-2)[Gal(a1-3)]Gal(b1-4)GlcNAc(b1-3)[Fuc(a1-2)[Gal(a1-3)]Gal(b1-4)GlcNAc(b1-6)]GalNAc
# Method in brief: as §1
# [5] = biological target: Fuc(a1-2)[Gal(a1-3)]Gal(b1-4)[Fuc(a1-3)]GlcNAc
# Method in brief: as §1
# [6] = biological target: Fuc(a1-2)[GalNAc(a1-4)]Gal(b1-4)GlcNAc
# Method in brief: as §1
# Fuc(a1-4)GlcNAc = biological target: Fuc(a1-4)GlcNAc
# Method in brief: as §1
# Gal(b1-3)Gal = biological target: Gal(b1-3)Gal
# Method in brief: as §1
# [7] = biological target: Gal(b1-3)GlcNAc(b1-3)Gal(b1-4)GlcNAc(b1-2)Man(a1-3)[Gal(b1-3)GlcNAc(b1-3)Gal(b1-4)GlcNAc(b1-2)Man(a1-6)]Man(b1-4)GlcNAc(b1-4)GlcNAc
# Method in brief: as §1
# [8] = biological target: Gal(b1-3)GlcNAc(b1-3)Gal(b1-4)GlcNAc(b1-2)[Gal(b1-3)GlcNAc(b1-3)Gal(b1-4)GlcNAc(b1-6)]Man(a1-6)[Gal(b1-3)GlcNAc(b1-3)Gal(b1-4)GlcNAc(b1-2)Man(a1-3)]Man(b1-4)GlcNAc(b1-4)[Fuc(a1-6)]GlcNAc
# Method in brief: as §1
# [9] = biological target: Gal(b1-3)[Fuc(a1-4)]GlcNAc
# Method in brief: as §1
# Gal(b1-4)Glc6S = biological target: Gal(b1-4)Glc6S
# Method in brief: as §1
# [10] = biological target: Gal(b1-4)GlcNAc(b1-2)[Gal(b1-4)GlcNAc(b1-4)]Man(a1-3)[Gal(b1-4)GlcNAc(b1-2)Man(a1-6)]Man(b1-4)GlcNAc(b1-4)GlcNAc
# Method in brief: as §1
# [11] = biological target: Gal(b1-4)GlcNAc(b1-2)[Gal(b1-4)GlcNAc(b1-4)]Man(a1-3)[GlcNAc(b1-4)][Gal(b1-4)GlcNAc(b1-2)[Gal(b1-4)GlcNAc(b1-6)]Man(a1-6)]Man(b1-4)GlcNAc(b1-4)GlcNAc
# Method in brief: as §1
# [12] = biological target: Gal(b1-4)GlcNAc(b1-3)Gal(b1-4)GlcNAc(b1-3)Gal(b1-4)GlcNAc(b1-2)Man(a1-3)[Gal(b1-4)GlcNAc(b1-3)Gal(b1-4)GlcNAc(b1-3)Gal(b1-4)GlcNAc(b1-2)Man(a1-6)]Man(b1-4)GlcNAc(b1-4)[Fuc(a1-6)]GlcNAc
# Method in brief: as §1
# [13] = biological target: Gal(b1-4)GlcNAc(b1-3)GalNAc
# Method in brief: as §1
# [14] = biological target: Gal(b1-4)GlcNAc(b1-3)[Fuc(a1-3)GlcNAc(b1-6)]Gal(b1-4)Glc
# Method in brief: as §1
# [15] = biological target: GlcNAc(b1-3)Gal(b1-4)GlcNAc(b1-3)[GlcNAc(b1-3)Gal(b1-4)GlcNAc(b1-3)]GalNAc
# Method in brief: as §1
# [16] = biological target: GlcNAc(b1-3)Gal(b1-4)GlcNAc(b1-6)[Gal(b1-3)]GalNAc
# Method in brief: as §1
# [17] = biological target: GlcNAc(b1-3)[GlcNAc(b1-4)][GlcNAc(b1-6)]GlcNAc
# Method in brief: as §1
# [18] = biological target: GlcNAc(b1-4)[GlcNAc(b1-6)]GalNAc
# Method in brief: as §1
# [19] = biological target: Kdn(a2-3)Gal(b1-4)[Fuc(a1-3)]GlcNAc
# Method in brief: as §1
# [20] = biological target: Man(a1-2)Man(a1-2)Man(a1-3)Man
# Method in brief: as §1
# [21] = biological target: Man(a1-2)Man(a1-2)Man(a1-6)[Man(a1-3)]Man
# Method in brief: as §1
# Man(a1-2)Man(a1-3)Man = biological target: Man(a1-2)Man(a1-3)Man
# Method in brief: as §1
# [22] = biological target: Man(a1-2)Man(a1-3)[Man(a1-2)Man(a1-6)]Man
# Method in brief: as §1
# [23] = biological target: Man(a1-2)Man(a1-3)[Man(a1-2)Man(a1-6)]Man(a1-6)[Man(a1-2)Man(a1-2)Man(a1-3)]Man
# Method in brief: as §1
# [24] = biological target: Man(a1-2)Man(a1-6)[Man(a1-3)]Man(a1-6)[Man(a1-2)Man(a1-2)Man(a1-3)]Man
# Method in brief: as §1
# [25] = biological target: Man(a1-2)Man(a1-6)[Man(a1-3)]Man(a1-6)[Man(a1-2)Man(a1-2)Man(a1-3)]Man(b1-4)GlcNAc(b1-4)GlcNAc
# Method in brief: as §1
# [26] = biological target: Man(a1-3)[Man(a1-6)]Man(a1-6)[Man(a1-2)Man(a1-3)]Man(b1-4)GlcNAc(b1-4)GlcNAc
# Method in brief: as §1
# [27] = biological target: Neu5Ac(a2-3)Gal(b1-3)GalNAc
# Method in brief: as §1
# [28] = biological target: Neu5Ac(a2-3)Gal(b1-3)[Fuc(a1-4)]GlcNAc
# Method in brief: as §1
# [29] = biological target: Neu5Ac(a2-3)Gal(b1-3)[GlcNAc(b1-6)]GalNAc
# Method in brief: as §1
# [30] = biological target: Neu5Ac(a2-3)Gal(b1-3)]Neu5Ac(a2-3)Gal(b1-4)]GlcNAc
# Method in brief: as §1
# [31] = biological target: Neu5Ac(a2-3)Gal(b1-4)GlcNAc(b1-2)Man(a1-3)[GlcNAc(b1-4)][Neu5Ac(a2-3)Gal(b1-4)GlcNAc(b1-2)Man(a1-6)]Man(b1-4)GlcNAc(b1-4)GlcNAc
# Method in brief: as §1
# [32] = biological target: Neu5Ac(a2-3)Gal6S(b1-4)[Fuc(a1-3)]GlcNAc
# Method in brief: as §1
# Neu5Ac(a2-6)GalNAc = biological target: Neu5Ac(a2-6)GalNAc
# Method in brief: as §1
# [33] = biological target: Neu5Ac(a2-6)GalNAc(b1-4)GlcNAc
# Method in brief: as §1
# [34] = biological target: Neu5Ac(a2-8)Neu5Ac(a2-3)[GalNAc(b1-4)]Gal(b1-4)Glc
# Method in brief: as §1
# [35] = biological target: Neu5Ac(a2-8)Neu5Gc(a2-3)Gal(b1-4)GlcNAc
# Method in brief: as §1
# [36] = biological target: Neu5Gc(a2-8)Neu5Gc(a2-3)Gal(b1-4)GlcNAc(b1-3)Gal(b1-4)GlcNAc
# Method in brief: as §1
binder,measurement,setting,value
B1,glycan array binding signal (z-score),[1],-0.199
same,glycan array binding signal (z-score),[2],-0.182
same,glycan array binding signal (z-score),Fuc(a1-2)Gal(b1-4)Glc,-0.165
same,glycan array binding signal (z-score),[3],0.311
same,glycan array binding signal (z-score),[4],-0.136
same,glycan array binding signal (z-score),[5],-0.1
same,glycan array binding signal (z-score),[6],-0.122
same,glycan array binding signal (z-score),Fuc(a1-4)GlcNAc,-0.102
same,glycan array binding signal (z-score),Gal(b1-3)Gal,-0.111
same,glycan array binding signal (z-score),[7],0.015
same,glycan array binding signal (z-score),[8],1.31
same,glycan array binding signal (z-score),[9],-0.15
same,glycan array binding signal (z-score),Gal(b1-4)Glc6S,-0.188
same,glycan array binding signal (z-score),[10],0.09
same,glycan array binding signal (z-score),[11],-0.17
same,glycan array binding signal (z-score),[12],-0.086
same,glycan array binding signal (z-score),[13],-0.186
same,glycan array binding signal (z-score),[14],-0.161
same,glycan array binding signal (z-score),[15],-0.182
same,glycan array binding signal (z-score),[16],-0.196
same,glycan array binding signal (z-score),[17],1.3
same,glycan array binding signal (z-score),[18],1.29
same,glycan array binding signal (z-score),[19],-0.14
same,glycan array binding signal (z-score),[20],10.3
same,glycan array binding signal (z-score),[21],13.5
same,glycan array binding signal (z-score),Man(a1-2)Man(a1-3)Man,4.35
same,glycan array binding signal (z-score),[22],7.43
same,glycan array binding signal (z-score),[23],13.9
same,glycan array binding signal (z-score),[24],3.05
same,glycan array binding signal (z-score),[25],1.38
same,glycan array binding signal (z-score),[26],1.16
same,glycan array binding signal (z-score),[27],0.09
same,glycan array binding signal (z-score),[28],-0.165
same,glycan array binding signal (z-score),[29],-0.193
same,glycan array binding signal (z-score),[30],-0.206
same,glycan array binding signal (z-score),[31],-0.193
same,glycan array binding signal (z-score),[32],-0.193
same,glycan array binding signal (z-score),Neu5Ac(a2-6)GalNAc,-0.176
same,glycan array binding signal (z-score),[33],-0.192
same,glycan array binding signal (z-score),[34],-0.177
same,glycan array binding signal (z-score),[35],-0.21
same,glycan array binding signal (z-score),[36],-0.206
